A number with no mark means an inactive call. Entries that show only a call come without a potency. For some of these results: Potency and affinity values are given separately. Activity calls are given as the source filed them. Unless noted, how the calls were made is not given here.
Tests used:
[1] = antimalarial activity against Dd2 strain (AID 2302;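 active means growth inhibition above 50% at the single 2 µM test dose, taken to imply half-maximal potency below 2 µM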); settings: P. falciparum Dd2 in RBCs, LDH growth readout, 72 h; at 2 µM; active compounds read high
[2] = HepG2 cytotoxicity, primary screen, cytotoxicity control for P. falciparum antimalarial project, cell-based, ATP luminescence (AID 2303;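 active means inhibition above 50%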); settings: HepG2 viability, 24-48 h, at 10 µM, active compounds read high
[3] = target: L-lactate dehydrogenase (Plasmodium falciparum (isolate CDC / Honduras)) (UniProt Q27743); experiment: PfLDH activity inhibition – cell lysate, 3D7 strain, counter-screen for P. falciparum growth inhibition project (AID 2304); settings: P. falciparum 3D7 crude extract, LDH APAD/NBT absorbance; at 2 µM; active compounds read high
L-lactate dehydrogenase (Plasmodium falciparum (isolate CDC / Honduras)), sequence (Q27743 whole entry, looked up): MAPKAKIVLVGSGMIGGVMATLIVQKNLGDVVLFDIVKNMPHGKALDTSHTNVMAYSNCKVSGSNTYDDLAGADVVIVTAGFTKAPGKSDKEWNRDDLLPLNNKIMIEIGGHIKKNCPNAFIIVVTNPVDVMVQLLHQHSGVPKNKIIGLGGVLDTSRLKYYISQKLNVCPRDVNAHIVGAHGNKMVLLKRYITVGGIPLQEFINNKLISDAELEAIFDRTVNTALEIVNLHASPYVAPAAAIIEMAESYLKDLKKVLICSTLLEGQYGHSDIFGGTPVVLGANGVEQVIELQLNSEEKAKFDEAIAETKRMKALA

[4] = inhibition of 3D7 malaria parasite growth – strain 3D7 (AID 2306); settings: P. falciparum 3D7 erythrocytic growth, LDH absorbance, 72 h; at 2 µM; active compounds read high
[5] = target: Calcium-dependent protein kinase 1 (Plasmodium falciparum (isolate 3D7)) (UniProt P62344); experiment: PfCDPK1 kinase inhibitors, biochemical, TCAMS library (AID 1159585; cut-off not given, nearly all actives have IC50 up to about 0.98 µM;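 further: inhibitors leave more ATP so luminescence rises with inhibition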); settings: recombinant PfCDPK1, Kinase-Glo ATP depletion luminescence
Calcium-dependent protein kinase 1 (Plasmodium falciparum (isolate 3D7)), sequence (P62344 whole entry, looked up): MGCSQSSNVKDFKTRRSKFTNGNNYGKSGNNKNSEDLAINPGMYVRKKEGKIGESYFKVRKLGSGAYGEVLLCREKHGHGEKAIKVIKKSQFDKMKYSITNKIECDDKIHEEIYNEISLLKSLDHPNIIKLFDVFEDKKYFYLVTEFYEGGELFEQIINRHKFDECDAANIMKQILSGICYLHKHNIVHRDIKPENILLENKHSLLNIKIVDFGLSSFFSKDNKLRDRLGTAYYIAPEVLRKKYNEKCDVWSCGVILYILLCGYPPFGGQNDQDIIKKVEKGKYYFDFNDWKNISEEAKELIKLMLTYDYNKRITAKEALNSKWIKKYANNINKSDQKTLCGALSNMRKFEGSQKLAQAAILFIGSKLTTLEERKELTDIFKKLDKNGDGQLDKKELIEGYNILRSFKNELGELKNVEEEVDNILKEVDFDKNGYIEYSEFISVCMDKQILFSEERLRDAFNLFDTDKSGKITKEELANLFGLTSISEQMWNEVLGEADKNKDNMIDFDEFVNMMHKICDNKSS

[6] = target: Plasmodium falciparum protein kinase 6 (PK6, PF3D7_1337100) (UniProt Q8IDW1); experiment: PfPK6 kinase inhibitors, biochemical, TCAMS library (AID 1159586); settings: recombinant PfPK6, Kinase-Glo ATP depletion luminescence
Plasmodium falciparum protein kinase 6 (PK6, PF3D7_1337100), sequence (Q8IDW1 1-305): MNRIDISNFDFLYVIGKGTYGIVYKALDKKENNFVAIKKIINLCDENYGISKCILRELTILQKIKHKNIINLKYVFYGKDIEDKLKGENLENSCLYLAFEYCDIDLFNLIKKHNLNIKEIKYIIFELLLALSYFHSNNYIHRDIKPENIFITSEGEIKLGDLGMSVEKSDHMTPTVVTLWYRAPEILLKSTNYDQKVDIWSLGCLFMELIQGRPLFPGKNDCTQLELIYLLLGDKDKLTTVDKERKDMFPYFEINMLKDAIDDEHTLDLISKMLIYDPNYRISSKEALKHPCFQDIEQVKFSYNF

[7] = target: Protein kinase 7 (PK7), Plasmodium falciparum 3D7 (PF3D7_0213400) (UniProt Q7YTF7); experiment: inhibition of Plasmodium PK7 catalytic activity – biochemical, TCAMS antimalarial set, Kinase-Glo luminescence (AID 1159587); settings: recombinant PfPK7, Kinase-Glo ATP depletion luminescence
Protein kinase 7 (PK7), Plasmodium falciparum 3D7 (PF3D7_0213400), sequence (Q7YTF7 1-343): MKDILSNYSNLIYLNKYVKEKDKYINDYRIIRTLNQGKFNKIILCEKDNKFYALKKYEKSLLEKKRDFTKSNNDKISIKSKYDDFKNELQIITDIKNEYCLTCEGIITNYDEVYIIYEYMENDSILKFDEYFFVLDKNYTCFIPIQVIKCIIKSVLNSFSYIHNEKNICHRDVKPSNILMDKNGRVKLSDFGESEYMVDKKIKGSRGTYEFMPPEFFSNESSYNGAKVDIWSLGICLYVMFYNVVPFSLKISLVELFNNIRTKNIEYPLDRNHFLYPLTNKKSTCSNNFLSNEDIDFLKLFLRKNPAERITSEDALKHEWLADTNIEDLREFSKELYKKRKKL

[8] = target: Calcium-dependent protein kinase 4 (Plasmodium falciparum (isolate 3D7)) (UniProt Q8IBS5); experiment: PfCDPK4 kinase inhibitors, biochemical, TCAMS library (AID 1159588; cut-off not given, nearly all actives have IC50 up to about 0.91 µM); settings: recombinant PfCDPK4, Kinase-Glo ATP depletion luminescence
Calcium-dependent protein kinase 4 (Plasmodium falciparum (isolate 3D7)), sequence (Q8IBS5 whole entry, looked up): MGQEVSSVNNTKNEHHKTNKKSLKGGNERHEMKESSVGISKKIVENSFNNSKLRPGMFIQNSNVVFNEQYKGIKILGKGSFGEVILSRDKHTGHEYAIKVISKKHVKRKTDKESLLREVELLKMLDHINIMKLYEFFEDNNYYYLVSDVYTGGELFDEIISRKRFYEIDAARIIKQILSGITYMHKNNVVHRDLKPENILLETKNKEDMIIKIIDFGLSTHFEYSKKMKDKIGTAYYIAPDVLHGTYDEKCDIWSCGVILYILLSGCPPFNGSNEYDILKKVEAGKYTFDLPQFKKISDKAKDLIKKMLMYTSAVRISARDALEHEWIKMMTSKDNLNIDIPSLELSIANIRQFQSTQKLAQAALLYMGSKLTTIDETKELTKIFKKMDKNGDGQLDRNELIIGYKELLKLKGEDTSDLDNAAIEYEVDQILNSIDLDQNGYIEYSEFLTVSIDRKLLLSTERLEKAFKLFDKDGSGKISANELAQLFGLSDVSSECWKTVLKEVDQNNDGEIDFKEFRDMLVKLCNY

SMILES	growth inhibition [1]	inhibition [2]	inhibition [3] [%]	growth inhibition [4]	outcome [5]	outcome [6]	outcome [7]	outcome [8]
Nc1nccc2ccc(-c3ccc(OCc4ccccc4)cc3)cc12	67% (active)	40%	-8	101% (active)	inactive	inactive	inactive	inactive
CCOc1cc(C(=O)N[C@@H](Cc2ccccc2)[C@H](O)CNCc2cc(OC)cc(OC)c2)cc(N2CCCCS2(=O)=O)c1	98% (active)	-2%	5	100% (active)	inactive	inactive	inactive	inactive
O=C(Nc1ccccc1)OCCOc1ccc(CC2SC(=O)NC2=O)cc1 (stereo not given)	-6%	1%	-3	100% (active)	inactive	inactive	inactive	inactive
Cc1ccc(S(=O)(=O)N(CCCN2CCN(C)CC2)Cc2csc(-c3ccc(CNCc4ccccc4)cc3)n2)cc1	90% (active)	15%	3	97% (active)	inactive	inactive	inactive	inactive
N#Cc1ccc(C(=O)Nc2cccc(-c3ccc(CN4CCCC4)cc3)c2)cc1	-2%	13%	-2	99% (active)	inactive	inactive	inactive	inactive
CCOC(=O)NC1=NC(C)(C)N(OCCCOc2cc(Cl)c(Cl)cc2Cl)C(NC(=O)OCC)=N1	97% (active)	63% (active)	5	91% (active)	inactive	inactive	inactive	inactive
Fc1ccc2nc(-c3cccc(-c4cccc(CNCCN5CCNCC5)c4)c3)[nH]c2c1	4%	18%	-9	94% (active)	inactive	inactive	inactive	inactive
Fc1ccc2nc(-c3cccc(-c4cccc(CN5CCN(c6cnccn6)CC5)c4)c3)[nH]c2c1	35%	17%	-2	93% (active)	inactive	inactive	inactive	inactive
CNC(=O)C1Cc2c([nH]c3cc(Cl)ccc23)C2(CCN(CCc3ccccc3)CC2)N1 (stereo not given)	3%	14%	4	91% (active)	inactive	inactive	inactive	inactive
Cc1[nH]c2ccccc2c1C(=O)CSc1nn(-c2ccccc2)c(=S)s1	99% (active)	-6%	-1	100% (active)	inactive	inactive	inactive	inactive
CC(C)(C)C(=O)Oc1ccc(CC2NCCc3cc(OC(=O)C(C)(C)C)c(OC(=O)C(C)(C)C)cc32)cc1OC(=O)C(C)(C)C (stereo not given)	96% (active)	3%	5	97% (active)	inactive	inactive	inactive	inactive
COc1ccc(-c2cccc(NC(=O)c3ccc(F)cc3)c2)cc1CN1CCCN(C)CC1	35%	26%	2	101% (active)	inactive	inactive	inactive	inactive
CN(C)c1ccc(Br)c(Br)c1	-4%	17%	-5	86% (active)	inactive	inactive	inactive	inactive
Cc1ccc(Oc2c(-c3ccccc3CN3CCCC3CN(C)C)cnn(C)c2=O)cn1 (stereo not given)	9%	-1%	-4	88% (active)	inactive	inactive	inactive	inactive
COc1ccc(C2CC(=O)C3=C(C2)NC(C)=C(C(=O)OC2CCCC2)C3c2ccc(O)cc2)cc1OC (stereo not given)	92% (active)	-9%	-7	97% (active)	inactive	inactive	inactive	inactive
COc1cccc2c(NN=Cc3cccc(F)c3)ccnc12	44%	12%	5	99% (active)	inactive	inactive	inactive	inactive
COc1ccc(CCn2c(=N)c(C(=O)NC3CCCC3)cc3c(=O)n4ccccc4nc32)cc1	34%	11%	1	99% (active)	inactive	inactive	inactive	inactive
O=C(Cc1ccccc1)NC(CCN1CCC(N(C2CC2)S(=O)(=O)c2cccc(C(F)(F)F)c2)CC1)c1ccc(Cl)c(Cl)c1 (stereo not given)	27%	19%	6	85% (active)	inactive	inactive	inactive	inactive
O=C(N[C@@H](CC1CCCCC1)C(=O)NC1CCCc2ccccc21)c1ccc(O)c(-c2ccc(Cl)c(Cl)c2)c1 (stereo not given in full)	99% (active)	1%	-3	98% (active)	inactive	inactive	inactive	inactive
CCN1CCN(CCCNc2c3ccc(Cl)cc3nc3ccc(O)cc23)CC1	1%	32%	-3	103% (active)	inactive	inactive	inactive	inactive
